We go through 18 molecules from ChEMBL document CHEMBL5598561, “ASAP - In vitro binding kinetics” (2024).

The target in the experiment is Nonstructural protein 3 (Zika virus) (UniProt A0A024AXB9). Particulars: PRVABC59, Concentration 10.0 uM.

The structures appear in SMILES notation.

Nonstructural protein 3 (Zika virus), sequence (A0A024AXB9 as listed by the source): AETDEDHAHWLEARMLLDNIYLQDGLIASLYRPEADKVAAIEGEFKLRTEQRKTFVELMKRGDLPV

The molecule `O=C(Nc1ccc2c(c1)CNC2)c1c[nH]c2ncc(F)cc12` returned a pKD (Immobilization level 5500.0 pg/mm2, Rmax 31.0 pg/mm2, ka 181164.217 M-1s-1, kd 6.639 1/s) of 4.44.

For the setting “Immobilization level 12000.0 pg/mm2, Rmax 28.0 pg/mm2, ka 273415.174 M-1s-1, kd 3.732 1/s”, `CCS(=O)(=O)c1ccc(Cl)cc1C(=O)Nc1ccc2c(c1)CNC2` registered a pKD of 4.87.

Regarding `O=C(Nc1ccc(C2CCNCC2)cc1)c1cc(Cl)cc2[nH]ncc12`, the pKD was 5.56 (Immobilization level 10000.0 pg/mm2, Rmax 4.0 pg/mm2, ka 163257.858 M-1s-1, kd 0.446 1/s); 5.87 (Immobilization level 12000.0 pg/mm2, ka 318291.503 M-1s-1, kd 0.429 1/s); 5.61 (Immobilization level 13000.0 pg/mm2, ka 203161.324 M-1s-1, kd 0.494 1/s).

For `N[C@H]1CCc2cc(NC(=O)c3cc(Cl)cc4[nH]ncc34)ccc21`, the pKD came to 4.78 (Immobilization level 12000.0 pg/mm2, Rmax 40.0 pg/mm2, ka 202508.522 M-1s-1, kd 3.352 1/s) and 4.83 (Immobilization level 13000.0 pg/mm2, Rmax 32.0 pg/mm2, ka 287481.012 M-1s-1, kd 4.268 1/s).

For the molecule `O=C(Nc1ccc2c(c1)CNC2)c1cc(Cl)cc2ccncc12`, the pKD turned out to be 6.22 (Immobilization level 10000.0 pg/mm2, Rmax 18.0 pg/mm2, ka 555072.266 M-1s-1, kd 0.336 1/s); 6.03 (Immobilization level 12000.0 pg/mm2, Rmax 46.0 pg/mm2, ka 241038.936 M-1s-1, kd 0.226 1/s); 6.17 (Immobilization level 13000.0 pg/mm2, Rmax 30.0 pg/mm2, ka 431290.6 M-1s-1, kd 0.289 1/s).

In the case of `O=C(Nc1ccc2c(c1)CNC2)c1cc(=O)[nH]c2c(F)cccc12`, the pKD by setting is: (Immobilization level 4900.0 pg/mm2, Rmax 18.0 pg/mm2, ka 230791.194 M-1s-1, kd 7.379 1/s) 4.5; (Immobilization level 5500.0 pg/mm2, Rmax 21.0 pg/mm2, ka 297955.59 M-1s-1, kd 8.334 1/s) 4.55.

In the case of `O=C(Nc1ccc2c(c1)CNC2)c1cc(Br)cc2[nH]c(-c3ccccc3)nc12`, the pKD was 5.79 (Immobilization level 10000.0 pg/mm2, Rmax 3.0 pg/mm2, ka 184994.652 M-1s-1, kd 0.296 1/s); 4.87 (Immobilization level 12000.0 pg/mm2, Rmax 13.0 pg/mm2, ka 22744.722 M-1s-1, kd 0.309 1/s); 5.54 (Immobilization level 13000.0 pg/mm2, ka 103523.991 M-1s-1, kd 0.302 1/s).

With `O=C(NC1CCOCC1)[C@H](Nc1ccc2c(c1)CNC2)c1cc(Cl)cc(C2CC2)c1`, the pKD was 6.64 (Immobilization level 10000.0 pg/mm2, Rmax 26.0 pg/mm2, ka 616891.885 M-1s-1, kd 0.14 1/s); 6.4 (Immobilization level 12000.0 pg/mm2, Rmax 48.0 pg/mm2, ka 284907.141 M-1s-1, kd 0.112 1/s); 6.59 (Immobilization level 13000.0 pg/mm2, Rmax 35.0 pg/mm2, ka 474880.78 M-1s-1, kd 0.123 1/s).

For the molecule `O=C(Nc1ccc2c(c1)CNC2)c1cc(Br)cc2[nH]c(C3CCOCC3)nc12`, the pKD is, setting by setting: (Immobilization level 10000.0 pg/mm2, Rmax 36.0 pg/mm2, ka 49989.202 M-1s-1, kd 0.558 1/s) 4.95; (Immobilization level 12000.0 pg/mm2, Rmax 42.0 pg/mm2, ka 41393.875 M-1s-1, kd 0.2 1/s) 5.32; (Immobilization level 13000.0 pg/mm2, Rmax 57.0 pg/mm2, ka 35403.894 M-1s-1, kd 0.403 1/s) 4.94.

`O=C(Nc1ccc2c(c1)CNC2)c1ccccc1-n1cccc1` displayed a pKD (Immobilization level 5500.0 pg/mm2, Rmax 27.0 pg/mm2, ka 207569.847 M-1s-1, kd 8.279 1/s) of 4.4.

Consider `N#Cc1cc(Cl)cc([C@H](C#N)Nc2ccc3c(c2)CNC3)c1`, for which the pKD reads like this: (Immobilization level 10000.0 pg/mm2, Rmax 24.0 pg/mm2, ka 238302.252 M-1s-1, kd 1.184 1/s) 5.3; (Immobilization level 12000.0 pg/mm2, Rmax 44.0 pg/mm2, ka 146250.163 M-1s-1, kd 0.612 1/s) 5.38; (Immobilization level 13000.0 pg/mm2, Rmax 28.0 pg/mm2, ka 315015.409 M-1s-1, kd 0.863 1/s) 5.56.

`Cn1cc(CCc2nc3c(C(=O)Nc4ccc5c(c4)CNC5)cc(Cl)cc3[nH]2)cn1`: the negative logarithm of the KD (pKD) runs as follows: (Immobilization level 10000.0 pg/mm2, Rmax 29.0 pg/mm2, ka 162831.43 M-1s-1, kd 0.539 1/s) 5.48; (Immobilization level 12000.0 pg/mm2, Rmax 67.0 pg/mm2, ka 60654.253 M-1s-1, kd 0.241 1/s) 5.4; (Immobilization level 13000.0 pg/mm2, Rmax 46.0 pg/mm2, ka 118753.092 M-1s-1, kd 0.416 1/s) 5.46.

For the molecule `O=C(NCC1CCOCC1)[C@H](Nc1ccc2c(c1)CNC2)c1cc(Cl)cc2[nH]ncc12`, the negative logarithm of the KD (pKD) worked out at 6.17 (Immobilization level 10000.0 pg/mm2, Rmax 24.0 pg/mm2, ka 732529.674 M-1s-1, kd 0.501 1/s); 6.14 (Immobilization level 12000.0 pg/mm2, Rmax 44.0 pg/mm2, ka 461664.392 M-1s-1, kd 0.336 1/s); 6.25 (Immobilization level 13000.0 pg/mm2, Rmax 32.0 pg/mm2, ka 718906.653 M-1s-1, kd 0.399 1/s).

As to `O=C(NCC(F)F)[C@H](Nc1ccc2c(c1)CNC2)c1cc(Cl)cc(C2CC2)c1`, the pKD (Immobilization level 10000.0 pg/mm2, Rmax 47.0 pg/mm2, ka 474542.901 M-1s-1, kd 0.05 1/s) was found to be 6.97; the pKD (Immobilization level 12000.0 pg/mm2, Rmax 82.0 pg/mm2, ka 199001.376 M-1s-1, kd 0.068 1/s) was 6.46; the pKD (Immobilization level 13000.0 pg/mm2, Rmax 74.0 pg/mm2, ka 337297.719 M-1s-1, kd 0.055 1/s) was determined as 6.78.

`NS(=O)(=O)c1cc(Cl)cc(C(=O)Nc2ccc3c(c2)CNC3)c1`: the pKD came to 4.92 (Immobilization level 10000.0 pg/mm2, Rmax 26.0 pg/mm2, ka 224016.174 M-1s-1, kd 2.677 1/s); 5.08 (Immobilization level 12000.0 pg/mm2, Rmax 52.0 pg/mm2, ka 213819.19 M-1s-1, kd 1.773 1/s); 5.12 (Immobilization level 13000.0 pg/mm2, Rmax 31.0 pg/mm2, ka 267165.084 M-1s-1, kd 2.041 1/s).

With `O=C(NCc1ccc(F)cc1)[C@H](Nc1ccc2c(c1)CNC2)c1cc(Cl)cc2[nH]ncc12`, the pKD is, setting by setting: (Immobilization level 10000.0 pg/mm2, Rmax 51.0 pg/mm2, ka 449498.965 M-1s-1, kd 0.143 1/s) 6.5; (Immobilization level 12000.0 pg/mm2, Rmax 66.0 pg/mm2, ka 240349.747 M-1s-1, kd 0.114 1/s) 6.32; (Immobilization level 13000.0 pg/mm2, Rmax 64.0 pg/mm2, ka 328786.628 M-1s-1, kd 0.139 1/s) 6.37.

`COC(=O)CNC(=O)[C@H](Nc1ccc2c(c1)CNC2)c1cc(Cl)cc(C2CC2)c1`: the pKD was found to be 6.43 (Immobilization level 10000.0 pg/mm2, Rmax 43.0 pg/mm2, ka 346362.757 M-1s-1, kd 0.129 1/s); 6.22 (Immobilization level 12000.0 pg/mm2, Rmax 59.0 pg/mm2, ka 177006.564 M-1s-1, kd 0.106 1/s); 6.26 (Immobilization level 13000.0 pg/mm2, Rmax 62.0 pg/mm2, ka 244445.044 M-1s-1, kd 0.134 1/s).

With `O=C(NC[C@H]1CCCO1)[C@H](Nc1ccc2c(c1)CNC2)c1cc(Cl)cc2[nH]ncc12`, the negative logarithm of the KD (pKD) reads like this: (Immobilization level 10000.0 pg/mm2, Rmax 25.0 pg/mm2, ka 729483.46 M-1s-1, kd 0.307 1/s) 6.38; (Immobilization level 12000.0 pg/mm2, Rmax 48.0 pg/mm2, ka 423834.605 M-1s-1, kd 0.21 1/s) 6.31; (Immobilization level 13000.0 pg/mm2, Rmax 36.0 pg/mm2, ka 640560.866 M-1s-1, kd 0.251 1/s) 6.41.
